Reference: PubChem BioAssay AID1159580 (chemical genetic matrix, 2015)
Where “and” joins values, the source holds several entries; their conditions need not be identical. Identical values can stand only once. Out of some 5,500 compounds screened, about 2,000 (36%) were called active. About 18% were inconclusive and are not listed. Rule as the data show it: active = normalized growth mostly below about 0.91 (no sharp cut-off); inconclusive = no clear call, values can overlap the other calls; inactive = mostly above about 0.92. The list shows a part of the results.

Assay: chemical genetic growth profiling, strain panel (AID 1159580);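 also: tested at 20 µM; growth read once vehicle control cultures reached saturation at 30 °C; 1 = growth at the plate median or of vehicle wells; lower values mean less growth of the strain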
Conditions: S. cerevisiae deletion strains, growth OD
[1] = locus YAL013W, strain DEP1, hits give low values
[2] = locus YAL040C, strain CLN3, hits give low values
[3] = locus YCL061C, strain MRC1 (second series), hits give low values
[4] = locus YDR150W, strain NUM1, hits give low values
[5] = locus YDR363W, strain ESC2, hits give low values
[6] = locus YER002W, strain NOP16, hits give low values
[7] = locus YGR078C, strain PAC10, hits give low values
[8] = locus YNL175C, strain NOP13, hits give low values
[9] = locus YNL197C, strain WHI3, hits give low values
[10] = locus YNL224C, strain SQS1, hits give low values
[11] = locus YOR083W, strain WHI5 (second series), hits give low values
[12] = locus YPL055C, strain LGE1, hits give low values
[13] = locus YMR263W, strain SAP30, hits give low values
[14] = locus YPL241C, strain CIN2, hits give low values
[15] = locus YJR075W, strain HOC1, hits give low values
[16] = locus YNL322C, strain KRE1, hits give low values

Measured: normalized growth

CC(C)NC[C@H](O)c1ccc(O)c(O)c1
inactive: [1] 1.01 | [2] 0.998 | [3] 1 | [4] 0.99 | [5] 1 | [6] 1 | [7] 1.01 | [8] 1.02 | [9] 1.01 | [10] 1.01 | [11] 1 | [12] 0.97

COc1cc(C(O)CN)ccc1O (stereo not drawn)
inactive: [2] 1.01 | [3] 1.01 | [5] 1.02 | [6] 1.04 | locus YGR229C, strain SMI1, hits give low values 1.01 | [13] 1.01 | [8] 1.02 | [9] 1.01 | [10] 1 | [11] 1.01 | [14] 1

CNC[C@H](O)c1ccc(O)c(O)c1
inactive: [1] 1.01 | [2] 1.04 | [3] 1 | [4] 1 | [5] 0.993 | [6] 1.01 | [7] 1.02 | [15] 1 | [8] 1.01 | [9] 1.01 | [10] 1.01 | [16] 0.997 | [11] 1.02 | [14] 1

NCC(O)c1ccc(O)c(O)c1 (stereo not drawn)
inactive: [2] 1.01 and 1.02 | [3] 0.998 | [5] 0.991 | [6] 1.02 and 0.999 | [7] 1 | [15] 1.02 | [13] 1.01 | locus YMR307W, strain GAS1, hits give low values 1.02 | locus YNL153C, strain GIM3, hits give low values 1.01 | [8] 0.999 and 1.01 | [9] 0.995 and 1.01 | [10] 0.987 and 0.982 | [16] 0.997 and 1.02 | [11] 0.98 and 0.991 | [12] 1 | [14] 1.01
